A selection: hits, their analogues and other compounds. The true share with any hit is near 6.9%.
NR3A LBD binder – binders of NR3A ligand-binding domain, primary screen, biophysical, differential scanning fluorimetry, uHTS; Glutamate receptor ionotropic, NMDA 3A (GRIN3A) ligand-binding domain; NR3A LBD differential scanning fluorimetry, Tm shift; 0% = protein alone, 100% = glycine-bound protein; Tm shift relative to glycine control, % at 25 µM; actives 2.5% (n = 340,000);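 active = melting temperature shift of at least 10% of the positive control shift, at one fixed dose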
MPTP block – mitochondrial permeability transition pore inhibitors, primary screen, biochemical, isolated mouse mitochondria, absorbance; Ca2+ swelling absorbance, 30 min; inhibition, % at 10 µM; actives 1.4% (n = 360,000); AID 602449, 2012;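 active = inhibition of 50% or more, scaled per plate between neutral and stimulator controls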;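 also: 0% = DMSO wells given calcium and 100% = 1 mM EGTA wells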
Beta cell apopt – inhibitors of cytokine-induced beta cell apoptosis, primary screen, luminescence. INS-1E cytokine-induced death, ATP luminescence, 48 h; percent of positive-control rescue, neutral wells zero. protection from apoptosis, % (no concentration beside the values). actives 0.8% (n = 300,000);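 active = Every replicate reaches about 75%, or at least half do and their mean reaches it too, limit read from the data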;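 also: 0% = cytokine-treated negative control wells and 100% = positive control rescue; higher means more ATP so stronger rescue from cytokine killing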
CSC inhib – cancer stem cell viability inhibitors, primary screen, luminescence; cancer stem cell-like cells viability; inhibition, % at 7.5 µM; actives 1.1% (n = 300,000); AID 2717, 2010; in the data active = inhibition above about 75%; tested in HMLE shEcad cells
Mdm2 MdmX PPI – inhibitors of human Mdm2-MdmX association, primary screen, cell-based, luminescence, split luciferase, SaOS-2, uHTS. Protein Mdm4 (Homo sapiens) + E3 ubiquitin-protein ligase Mdm2 (Homo sapiens), …. SaOS-2 split-luciferase Mdm2/MdmX complementation. inhibition, % at 8 µM. actives 3% (n = 330,000). AID 485346, 2010;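 active = inhibition of at least 50% at 8 µM in the primary screen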
SKKanGAS inh – S. pyogenes SKKanGAS growth inhibitors in kanamycin, primary screen, streptokinase expression inhibitor project, SKKanGAS strain, BacTiter-Glo luminescence; actives 1.3% (n = 300,000); 6 h; inhibition, % at 7.5 µM; AID 1662, 2009;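 active = mean replicate score, as percent of positive control median, at least 50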;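 also: strain carries kanamycin resistance gene driven by streptokinase promoter and grows in 40 µg/ml kanamycin; loss of luminescence reflects streptokinase promoter inhibition or plain growth inhibition; 0% = median of DMSO wells and 100% = positive control at its reference dose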
Rh123 counter – fluorescence retest of MPTP screen hits in isolated mitochondria, single concentration; membrane potential, Rhodamine 123 fluorescence; shares compounds with MPTP block; inhibition, % at 10 µM; AID 624504, 2012; actives 78% (n = 5,000); in the data active = inhibition above about 22%;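 also: 0% = DMSO vehicle and 100% = positive control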
MPTP abs DR – mitochondrial permeability transition pore inhibitors, dose response, biochemical, absorbance, uHTS hits | isolated mitochondria swelling | IC50, µM | shares compounds with MPTP block | actives 58% (n = 780); in the data active = IC50 below about 20 µM
MPTP cs DR – fluorescent counter-screen in isolated mitochondria, dose response, counter-screen for MPTP inhibitor project, biochemical, fluorescence, uHTS hits | shares compounds with MPTP block | isolated mitochondria counterscreen, fluorescence read-out | IC50, µM | actives 49% (n = 780) | AID 651564, 2012; in the data active = IC50 below about 80 µM
Numbers without * were called inactive; x = no result shown.

SMILES	NR3A LBD binder	MPTP block	Beta cell apopt	CSC inhib	Mdm2 MdmX PPI	SKKanGAS inh	Rh123 counter	others
C/C(=N/NC(=O)c1cc(-c2cccc([N+](=O)[O-])c2)n[nH]1)c1ccc(Cl)cc1	-1	1	-1	-5	x	-3	x
COc1ccccc1NC(=O)c1c(Nc2ccccc2F)sc(C(=O)Nc2cccc(Cl)c2)c1N	29*	78*	9	83*	37	28	46*
O=C(/C=C1\OCc2ccccc21)OCc1ccccc1	x	1	x	x	x	x	x
CCOc1cc(/C=N/N=C(/N)c2nonc2N)cc(Br)c1OCc1ccc(Cl)cc1	-1	3	34	15	30	7	x
COc1ccc(CCNC(=O)Nc2ccc(F)cc2F)cc1OC	2	0	-3	1	-41	-2	x
O=C(COc1ccccc1)OCC(=O)c1c[nH]c2ccccc12	9	0	-2	-6	20	x	x
CN1CCN(c2ccccc2NC(=O)c2ccc(-c3ccccc3)cc2)CC1	2	46	11	25	16	0	x
Cc1ccc(OCCNC(=O)c2cc(C(=O)NCCOc3ccc(C)cc3)cc([N+](=O)[O-])c2)cc1	-8	74*	9	-19	35	6	83*
Cc1ccnc(SCC(=O)Nc2sc3c(c2C#N)CCCC3)n1	1	100*	106*	15	-1	3	125*
COc1ccc2[nH]c3c(c2c1)CCN1C(=O)C(CC(=O)NC(C)(C)C)C[C@H](C(=O)N2CCCCC2)[C@@]31C (some centres undefined)	0	-1	x	x	23	x	x
CC(C)COc1ccc(C(=O)Nc2ccccc2[N+](=O)[O-])cc1	0	54*	x	x	-93	-9	-10	MPTP abs DR=>100;MPTP cs DR=>80
CC1(C)C(=O)Nc2ccccc2N1C(=O)COc1cc(Cl)ccc1Cl	-1	-2	2	-5	28	x	x
O=C(O)CCN1C(=O)/C(=C\c2ccc(-c3nc4ccccc4s3)o2)SC1=S	7	89*	-2	6	-2	12	-25
COc1ccc2cc(CNCCOCCOCCNCc3ccc4cc(OC)ccc4c3)ccc2c1	-2	97*	x	x	x	x	-10
N#Cc1c(NCCN)nc(-c2ccco2)c2c1CCCC2	-6	92*	16	7	27	8	-2	MPTP abs DR=13*;MPTP cs DR=>80
Cc1ccc(NC(=O)Cc2ccc(Cl)cc2)nc1	1	0	1	-5	20	1	x
Cc1nc2ccc(NS(=O)(=O)c3ccc(C)c(C)c3)cc2s1	-5	96*	28	8	-20	7	94*
Cc1nn(-c2ccccc2)c(C)c1/C=N/NC(=O)c1ccc(F)cc1	-1	1	0	1	4	1	x
O=C(NCc1ccc(Cl)cc1Cl)Nc1ccccc1	-6	80*	6	15	-52	-7	94*
CC(O)CNCCCOc1cccc(Oc2ccccc2)c1 (centres undefined)	0	60*	2	39	11	6	-7	MPTP abs DR=13*;MPTP cs DR=>80
CN(C)S(=O)(=O)c1cccc(NC(=S)Nc2cc(Cl)cc(Cl)c2)c1	11*	88*	-2	3	12	6	93*
CC(C)(C)CC(C)(C)NC(=S)Nc1ccc(S(=O)(=O)N2CCOCC2)cc1	22*	100*	8	8	25	-3	78*
CCOc1ccc(-c2nnn(CC(=O)Nc3cc(OC)ccc3OC)n2)cc1OCC	0	1	-6	-12	0	-5	x
O=C(Nc1ccc(OC(F)(F)F)cc1)Oc1ccccc1N1CCOCC1	3	88*	2	9	-1	-1	82*
Oc1ccc(Br)cc1-c1cc(-c2ccccc2Cl)[nH]n1	23*	74*	-1	24	20	23	59*
SMILES	NR3A LBD binder	MPTP block	Beta cell apopt	CSC inhib	Mdm2 MdmX PPI	SKKanGAS inh	Rh123 counter	others
FC(F)(F)c1cccc(NC(=S)NC(c2ccccc2)c2ccccc2)c1	30*	70*	44	36	x	12	83*
CCCCc1ccc(-n2nnnc2SCC(=O)Nc2cc(OC)c([N+](=O)[O-])cc2C)cc1	2	64*	10	16	7	0	53*
CN(CC(=O)Nc1ccc(F)c(F)c1F)C(=O)c1ccc2c(c1)OCCO2	0	-1	1	-14	14	-14	x
Cc1ccc(OCCC(=O)OCC(=O)NC(=O)NC2CCCCC2)cc1	1	-1	-4	-24	10	-2	x
CC(Cc1cccs1)NC(=S)Nc1ccc(Cl)c(Cl)c1 (centres undefined)	0	80*	-3	20	-16	5	94*
OC(COc1ccc(Cl)cc1)CN1C2=NCCCN2c2ccccc21 (centres undefined)	1	70*	x	-2	6	-2	-7	MPTP abs DR=18*;MPTP cs DR=>80
COC(=O)C1C(=O)C2=C(CC1C)NC(=O)CC2c1ccccc1 (centres undefined)	-1	0	-11	-18	13	-1	x
COc1ccc(C2C3=C(CC(C)(C)CC3=O)Oc3ncn(CC(C)C)c(=N)c32)cc1 (centres undefined)	-1	30	6	23	14	1	x
Cc1cccc(Oc2cnn(C(C)(C)C)c(=O)c2Cl)c1	1	62*	2	5	23	5	45*
COc1cccc(C2C(C#N)=C(N)Oc3cc(N)ccc32)c1OC (centres undefined)	-1	1	x	-16	-9	-1	x
COc1cc(CCc2ccccc2)c(C(=O)O)c(O)c1CC=C(C)C	-4	93*	x	x	x	x	69*
C=CCN1C(=O)/C(=C/c2ccc(OC(C)=O)c(OCC)c2[N+](=O)[O-])SC1=S	4	102*	x	x	x	77*	65*
Cc1coc2c1c(C)cc1oc(=O)c(CC(=O)N[C@@H](CC(C)C)C(=O)O)c(C)c12	4	0	-2	-8	11	6	x
CC(=O)Nc1ccc(NC(=O)c2nc(S(=O)(=O)Cc3ccccc3)ncc2Cl)cc1	3	-3	-24	1	46	12	x
Cc1nccc(-c2cccc(NC(=O)Nc3ccc(Cl)cc3)c2)n1	25*	83*	-3	14	-1	-6	93*
COc1ccccc1C(=O)NC(=S)NNC(=O)c1sc2ccccc2c1Cl	-7	95*	12	55	42	118*	-7
N#Cc1cccc(C(=O)Nc2cc(S(=O)(=O)N3CCOCC3)ccc2N2CCCC2)c1	-1	0	-6	-1	31	x	x
